Measured values reported in PubChem BioAssay (EPA / NIEHS).
Active and inactive are the calls of the source. The calls were made as follows: active = hit-call score of the fitted dose curve at least 0.9, where 1 is the maximum; inactive = score below 0.9.

Tests used:
[1] = BSK_3C_SRB: Viability Assessment in the BioMAP Diversity Plus: 3C Assay (AID 2283023); details: primary human endothelial cells (HUVEC);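 also: fitted both ways against DMSO so a hit may be signal rise or drop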
Procedure, shortened: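 Overt cytotoxicity is gauged in parallel confluent HUVEC cultures by SRB total-protein staining at the time of biomarker measurement, 24 h after dosing. Gain or loss of signal is fitted versus DMSO.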

[2] = read-out: Matrix Metallopeptidase 1 (MMP1), MMP1 (gene 4312); assay: BSK_BE3C_MMP1: BioMAP Diversity Plus: BE3C Assay for Matrix Metallopeptidase 1 (MMP1) Biomarker Activity (AID 2283024); details: primary human bronchial epithelial cells; actives raise or lower the signal
Procedure, shortened: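 ELISA read-out of MMP1 in human lung bronchial epithelial primary cultures, 24 h post-dose; bidirectional curve fit vs DMSO baseline, gain or loss of signal scored.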

[3] = BSK_3C_Vis: BioMAP Diversity Plus: 3C Assay for Morphology Visualization (AID 2283025); details: primary human endothelial cells (HUVEC);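 also: fitted both ways so gain or loss versus DMSO counts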;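 as to AC50: light microscopy image of cell morphology used as background control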
Procedure, shortened: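 HUVEC, 3C system; light microscopy of morphology at 24 h post-dose. Bidirectional fit vs DMSO baseline. Secondary readout, background-control function.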

[4] = read-out: Pselectin, SELP (gene 6403); assay: BSK_4H_Pselectin: BioMAP Diversity Plus: 4H Assay for Pselectin Biomarker Activity (AID 2283026); details: primary human endothelial cells (HUVEC); actives raise or lower the signal
Procedure, shortened: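 HUVEC, 24 h chemical exposure; P-selectin read by ELISA. Bidirectional curve fit vs DMSO baseline; gain or loss of signal scored.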

[5] = BSK_4H_SRB: Viability Assessment in the BioMAP Diversity Plus: 4H Assay (AID 2283027); details: primary human endothelial cells (HUVEC);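 also: cells exposed to compound for 24 h before staining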;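 as to AC50: curves fitted both ways versus DMSO so AC50 may be loss or gain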
Procedure, shortened: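 Cytotoxicity readout: sulforhodamine B (0.1%) staining of total protein after 10% TCA fixation, measured at 560 nm in human umbilical vein endothelium at 24 h. DMSO set the baseline; fitting was bidirectional.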

[6] = read-out: Thrombomodulin, THBD (gene 7056); assay: BSK_3C_Thrombomodulin: BioMAP Diversity Plus: 3C Assay for Thrombomodulin Biomarker Activity (AID 2283029); details: primary human endothelial cells (HUVEC); actives raise or lower the signal
Procedure, shortened: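 HUVEC, 3C conditions; compound 24 h; thrombomodulin by ELISA; bidirectional curve fit vs DMSO baseline; parallel SRB total-protein staining for cytotoxicity.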

[7] = read-out: Urokinase-type plasminogen activator receptor (uPAR), PLAUR (gene 5329); assay: BSK_4H_uPAR: BioMAP Diversity Plus: 4H Assay for Urokinase-type plasminogen activator receptor (uPAR) Biomarker Activity (AID 2283030); details: primary human endothelial cells (HUVEC); actives raise or lower the signal
Procedure, shortened: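 Endpoint derived via bidirectional curve fitting against DMSO baseline; readout was ELISA detection of uPAR on umbilical vein endothelial cells at 24 h post-treatment, with SRB-stained parallel cultures assessing cytotoxicity.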

[8] = read-out: Vascular endothelial growth factor receptor 2 (Homo sapiens) (UniProt P35968); assay: BSK_4H_VEGFRII: BioMAP Diversity Plus: 4H Assay for Vascular endothelial growth factor receptor 2 (VEGFR2) Biomarker Activity (AID 2283031); details: primary human endothelial cells (HUVEC); actives raise or lower the signal;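 as to AC50: cell-surface VEGFR2 protein level quantified by ELISA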
Procedure, shortened: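 In this multiplexed HUVEC system, biomarker ELISA was performed after 24 h chemical exposure. Parallel SRB staining (TCA fixation, 560 nm) tracked cytotoxicity; DMSO served as baseline.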

[9] = read-out: Human Leukocyte Antigen - DR isotype (HLADR), HLA-DRA (gene 3122); assay: BSK_BE3C_HLADR: BioMAP Diversity Plus: BE3C Assay for Human Leukocyte Antigen - DR isotype (HLADR) Biomarker Activity (AID 2283032); details: primary human bronchial epithelial cells; actives raise or lower the signal
Procedure, shortened: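 Primary human bronchial epithelial cells (BE3C); 24 h chemical exposure; HLA-DR by ELISA; bidirectional curve fit vs DMSO baseline.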

[10] = read-out: Vascular cell adhesion molecule 1 (VCAM1), VCAM1 (gene 7412); assay: BSK_4H_VCAM1: BioMAP Diversity Plus: 4H Assay for Vascular cell adhesion molecule 1 (VCAM1) Biomarker Activity (AID 2283033); details: primary human endothelial cells (HUVEC); actives raise or lower the signal;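 as to outcome: cell-surface VCAM-1 protein measured by ELISA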
Procedure, shortened: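 HUVEC, 24 h post-dose; VCAM-1 by ELISA. Bidirectional curve fit vs DMSO baseline. Parallel SRB total-protein stain (0.1% SRB after 10% TCA fixation, 560 nm) for cytotoxicity.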

[11] = read-out: Interferon-gamma inducible Protein 10 (IP10), CXCL10 (gene 3627); assay: BSK_BE3C_IP10: BioMAP Diversity Plus: BE3C Assay for Interferon-gamma inducible Protein 10 (IP10) Biomarker Activity (AID 2283034); details: primary human bronchial epithelial cells; actives raise or lower the signal
Procedure, shortened: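 ELISA readout of IP-10 in BE3C system: primary human bronchial epithelial cells, 24 h post-dosing; bidirectional curve fit vs DMSO baseline.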

[12] = read-out: Monokine induced gamma interferon (MIG), CXCL9 (gene 4283); assay: BSK_BE3C_MIG: BioMAP Diversity Plus: BE3C Assay for Monokine induced gamma interferon (MIG) Biomarker Activity (AID 2283035); details: primary human bronchial epithelial cells; actives raise or lower the signal;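 as to outcome: MIG protein measured by ELISA in BE3C cultures after 24 h of dosing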
Procedure, shortened: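 hu bronchial epithelial 1° cells, 24 h cpd; MIG by ELISA; bidirectional fit, DMSO = baseline.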

[13] = read-out: Transforming growth factor beta 1 (TGFb1), TGFB1 (gene 7040); assay: BSK_BE3C_TGFb1: BioMAP Diversity Plus: BE3C Assay for Transforming growth factor beta 1 (TGFb1) Biomarker Activity (AID 2283036;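 as to outcome: TGF-b1 protein level measured by ELISA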); details: primary human bronchial epithelial cells; actives raise or lower the signal
Procedure, shortened: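 Read-out: ELISA for TGF-b1 in primary human bronchial epithelial cultures, 24 h post-dose. Bidirectional curve fitting vs DMSO control; gain or loss of signal both scored.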

[14] = read-out: Plasminogen activator inhibitor-1 (PAI1), SERPINE1 (gene 5054); assay: BSK_BE3C_PAI1: BioMAP Diversity Plus: BE3C Assay for Plasminogen activator inhibitor-1 (PAI1) Biomarker Activity (AID 2283037); details: primary human bronchial epithelial cells; actives raise or lower the signal
Procedure, shortened: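 ELISA read-out of PAI-1 from human bronchial epithelial primary cells, 24 h post-dosing; bidirectional curve fit vs DMSO baseline, gain or loss of signal scored.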

[15] = read-out: urokinase plasminogen activator (uPA), PLAU (gene 5328); assay: BSK_BE3C_uPA: BioMAP Diversity Plus: BE3C Assay for urokinase plasminogen activator (uPA) Biomarker Activity (AID 2283038); details: primary human bronchial epithelial cells; actives raise or lower the signal;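 as to outcome: uPA protein level quantified by ELISA in cell cultures; uPA read one day after compound addition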
Procedure, shortened: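 Using confluent primary human lung bronchial epithelial cultures, we dosed chemicals, waited 24 h, then ran a uPA ELISA, fitting bidirectionally against DMSO.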

[16] = read-out: Urokinase-type plasminogen activator receptor (uPAR), PLAUR (gene 5329); assay: BSK_BE3C_uPAR: BioMAP Diversity Plus: BE3C Assay for Urokinase-type plasminogen activator receptor (uPAR) Biomarker Activity (AID 2283039); details: primary human bronchial epithelial cells; actives raise or lower the signal;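 also: uPAR protein level measured by ELISA on the cells; cells exposed to compound for one day before measurement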
Procedure, shortened: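 ELISA readout of uPAR on human lung primary bronchial epithelial cells, 24 h post-dosing. Bidirectional curve fit relative to DMSO vehicle baseline; gain or loss of signal both scored.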

[17] = read-out: Interleukin-6 (IL6), IL6 (gene 3569); assay: BSK_CASM3C_IL6: BioMAP Diversity Plus: CASM3C Assay for Interleukin-6 (IL6) Biomarker Activity for (AID 2283040); details: primary human coronary artery smooth muscle cells; actives raise or lower the signal
[18] = read-out: Tissue plasminogen activator (tPA), PLAT (gene 5327); assay: BSK_BE3C_tPA: BioMAP Diversity Plus: BE3C Assay for Tissue plasminogen activator (tPA) Biomarker Activity (AID 2283041); details: primary human bronchial epithelial cells; actives raise or lower the signal;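 as to outcome: tPA level quantified by ELISA one day after compound addition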
Procedure, shortened: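 ELISA read-out of tPA on human primary bronchial epithelial cells, 24 h post-dosing; bidirectional fit vs DMSO negative control/baseline.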

[19] = read-out: Interleukin-8 (IL8), CXCL8 (gene 3576); assay: BSK_CASM3C_IL8: BioMAP Diversity Plus: CASM3C Assay for Interleukin-8 (IL8) Biomarker Activity (AID 2283042); details: primary human coronary artery smooth muscle cells; actives raise or lower the signal;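 also: IL-8 protein level quantified by ELISA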
[20] = BSK_BE3C_SRB: Viability Assessment in the BioMAP Diversity Plus: BE3C Assay (AID 2283028); details: primary human bronchial epithelial cells;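 also: measured 24 h after chemical dosing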;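 as to AC50: fitted both ways so AC50 may mark signal gain or loss versus DMSO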
Procedure, shortened: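 SRB total-protein staining (0.1%, after TCA fixation) of chemically dosed human bronchial epithelial primary cells at 24 h; DMSO serves as the negative control for bidirectional curve fitting.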

For `O=C1CCCCCN1`, the outcome [1] was “inactive”, the outcome [2] was “inactive” and the outcome [3] was “inactive”. For the same molecule, the outcome [4] was “inactive”, the outcome [5] was “inactive” and the outcome [6] was “inactive”. For the same molecule, the outcome [7] was “inactive”, the outcome [8] was “inactive” and the outcome [9] was “inactive”. For the same molecule, the outcome [10] was “inactive”, the outcome [11] was “inactive” and the outcome [12] was “inactive”. For the same molecule, the outcome [13] was “inactive”, the outcome [14] was “inactive” and the outcome [15] was “inactive”. The outcome [16] was “inactive”, the outcome [17] was “inactive” and the outcome [18] was “inactive”. For the same molecule, the outcome [19] was “inactive”.
In the case of `CCOc1cccc(-n2cc(C(=O)N3CCN(c4cc(C(=O)O)c5ccccc5c4)CC3)nc2-c2ccc(C)cc2)c1`, the AC50 [1] is reported as 16.8 µM (active), the AC50 [2] is reported as 33.4 µM (active) and the AC50 [3] is reported as 38 µM (active). For the same molecule, the AC50 [4] was 26.2 µM (active), the AC50 [5] was 13.7 µM (active) and the AC50 [20] was 31.3 µM (active). For the same molecule, the outcome [6] was “inactive”, the AC50 [8] was 18.2 µM (active) and the AC50 [9] was 24.5 µM (active). For the same molecule, the AC50 [10] was 29.9 µM (active), the AC50 [11] was 15 µM (active) and the AC50 [12] was 32.6 µM (active). For the same molecule, the AC50 [13] was 27.4 µM (active), the AC50 [14] was 19.2 µM (active) and the AC50 [15] was 16.8 µM (active). The AC50 [17] was 30.3 µM (active), the AC50 [18] was 9.89 µM (active) and the outcome [19] was “inactive”.
In the case of `CC[C@H]1OC(=O)[C@H](C)[C@@H](O[C@H]2C[C@@](C)(OC)[C@@H](O)[C@H](C)O2)[C@H](C)[C@@H](O[C@@H]2O[C@H](C)C[C@H](N(C)C)[C@H]2O)[C@](C)(O)C[C@@H](C)C(=O)[C@H](C)[C@@H](O)[C@]1(C)O`, the outcome [1] is reported as “inactive”, the outcome [2] is reported as “inactive” and the outcome [3] is reported as “inactive”. For the same molecule, the outcome [4] was “inactive”, the outcome [5] was “inactive” and the outcome [20] was “inactive”. For the same molecule, the outcome [6] was “inactive”, the outcome [8] was “inactive” and the outcome [9] was “inactive”. For the same molecule, the outcome [10] was “inactive”, the outcome [11] was “inactive” and the outcome [12] was “inactive”. The outcome [13] was “inactive”, the outcome [14] was “inactive” and the outcome [15] was “inactive”. For the same molecule, the outcome [17] was “inactive”, the outcome [18] was “inactive” and the outcome [19] was “inactive”.
For `CCCCCCCCO`, the outcome [1] was “inactive”, the outcome [2] was “inactive” and the outcome [3] was “inactive”. The outcome [4] was “inactive”, the outcome [5] was “inactive” and the outcome [6] was “inactive”. For the same molecule, the outcome [7] was “inactive”, the outcome [8] was “inactive” and the outcome [9] was “inactive”. The outcome [10] was “inactive”, the outcome [11] was “inactive” and the outcome [12] was “inactive”. For the same molecule, the outcome [13] was “inactive”, the outcome [14] was “inactive” and the outcome [15] was “inactive”. The outcome [16] was “inactive”, the outcome [17] was “inactive” and the outcome [18] was “inactive”. For the same molecule, the outcome [19] was “inactive”.
For `Nc1cccc(N)c1`, the outcome [1] was “inactive”, the outcome [2] was “inactive” and the outcome [3] was “inactive”. The outcome [4] was “inactive”, the outcome [5] was “inactive” and the outcome [6] was “inactive”. The outcome [7] was “inactive”, the outcome [8] was “inactive” and the outcome [9] was “inactive”. The outcome [10] was “inactive”, the outcome [11] was “inactive” and the outcome [12] was “inactive”. The outcome [13] was “inactive”, the outcome [14] was “inactive” and the outcome [15] was “inactive”. For the same molecule, the outcome [16] was “inactive”, the outcome [17] was “inactive” and the outcome [18] was “inactive”. The outcome [19] was “inactive”.
With `C1N2CN3CN1CN(C2)C3` the outcome [1] was “inactive”, the outcome [2] was “inactive” and the outcome [3] was “inactive”. The outcome [4] was “inactive”, the outcome [5] was “inactive” and the outcome [20] was “inactive”. For the same molecule, the outcome [6] was “inactive”, the outcome [8] was “inactive” and the outcome [9] was “inactive”. The outcome [10] was “inactive”, the outcome [11] was “inactive” and the outcome [12] was “inactive”. For the same molecule, the outcome [13] was “inactive”, the outcome [14] was “inactive” and the outcome [15] was “inactive”. For the same molecule, the outcome [17] was “inactive”, the outcome [18] was “inactive” and the outcome [19] was “inactive”.
In the case of `CC1(C)C(=O)N(Br)C(=O)N1Br`, the outcome [1] is reported as “inactive”, the outcome [2] is reported as “inactive” and the outcome [3] is reported as “inactive”. For the same molecule, the outcome [4] was “inactive”, the outcome [5] was “inactive” and the outcome [6] was “inactive”. For the same molecule, the outcome [7] was “inactive”, the outcome [8] was “inactive” and the outcome [9] was “inactive”. The outcome [10] was “inactive”, the outcome [11] was “inactive” and the outcome [12] was “inactive”. For the same molecule, the outcome [13] was “inactive”, the outcome [14] was “inactive” and the outcome [15] was “inactive”. For the same molecule, the outcome [16] was “inactive”, the outcome [17] was “inactive” and the outcome [18] was “inactive”. For the same molecule, the outcome [19] was “inactive”.
